Data reported in PubChem BioAssay (Tox21).
Inconclusive results are not listed. Values without a mark were called inactive. The source made the active and inactive calls. Calls follow the shape of the dose curve; as a rule, active = well fitted cell-killing curve with a large enough effect in the repeat runs; inconclusive = weak or mixed curves, or effect the other way; inactive = flat fitted curve, though single readings scatter.

Test: qHTS RealTime-Glo MT Cell Viability Assay in HepG2 cells - 0 hour (AID 1224889); also: nearly all actives have a fitted effect of over 50% in size
Details: RealTime-Glo luminescence; series mostly up to 76.8 µM; activity change, negative = cytotoxicity: at the top concentration
Excerpt: U.S. Tox21 Program National Center for Advancing Translational Sciences [NCATS] NIH Chemical Genomics Center [NCGC] U.S. Environmental Protection Agency [EPA] National Institutes of Environmental Health Sciences [NIEHS] National Toxicology Program [NTP] U.S. Food and Drug Administration [FDA] Tox21 Assay Overview: Measure of cell viability is critical in the cell-base assay. Analysis of cell viability is necessary for the characterization of cell responses to cytotoxic drugs and environmental stress. A RealTime-Glo MT Cell Viability Assay to monitor cell viability in real time of continues cell culture during 40 hours of compound treatment was used to screen Tox21 10K library compounds in HepG2 cells. The RealTime-Glo MT Cell Viability Assay is a nonlytic, homogeneous, bioluminescent method to measure cell viability in real time using a simple, plate-based method. The assay involves adding NanoLuc luciferase and a cell-permeant prosubstrate to cells in culture. Viable cells reduce the proprietary prosubstrate to generate a substrate for NanoLuc luciferase. This substrate diffuses from cells into the surrounding culture medium, where it is rapidly used by the NanoLuc Enzyme to produce a luminescent signal. The signal correlates with the number of viable cells, making the assay well suited for cytotoxicity studies.
Tox21 Assay Protocol Summary: The mixture of HepG2 cell suspension and reagents were dispensed at 600cells/6 ul/well in 1536-well tissue culture treated black solid bottom plates using a Multidrop dispenser. After the assay plates were incubated at a 37 C/5% CO2 incubator for 5 hours, 23 nL of compounds dissolved in DMSO, positive and negative controls was transferred to the assay plate by a pintool work station. The plates were incubated at 37 C for 40 hours. The luminescence intensity were measured at 0h, 8h, 16h, 24h, 32h and 40h time points using ViewLux plate reader during compound treatment.
% is scaled to controls: 0 for no effect and ±100 for the full control effect; potency is read from the fitted curve at half-maximal effect.

SMILES	activity change, negative = cytotoxicity	Potency
Cl/C=C\C[N+]12CN3CN(CN(C3)C1)C2	2.14%	–
ClCc1ccccc1	-0.22%	–
N#CCC#N	-7.29%	–
C=CC(C)=O	6.24%	–
CC(C)(Cl)[N+](=O)[O-]	–	6.19 µM (active)
Nc1nc(N)nc(N)n1	8.86%	–
Cn1sc(Cl)cc1=O	1.7%	–
CCCCCC[N+](=O)[O-]	4.25%	–
O=[Se]=O	10.8% [at 35.3 µM]	–
c1ccoc1	2.53%	–
CC(C)(C)C(O)C(Oc1ccc(Cl)cc1)n1cncn1 (stereo not given)	-10.2%	–
CC/C(=N\OC/C=C/Cl)C1=C(O)CC(C2CCOCC2)CC1=O (stereo not given)	8.51%	–
CCOc1ccc(C(C)(C)COCc2cccc(Oc3ccccc3)c2)cc1	0.367%	–
O=Cc1ccc2c(c1)OCO2	12.6%	–
COc1nn(C(=O)NS(=O)(=O)c2ccccc2OC(F)(F)F)c(=O)n1C	-4.2%	–
O=C(NCc1cccnc1)Nc1ccc([N+](=O)[O-])cc1	-5.18%	–
N#C/C(N)=C(/N)C#N	-0.613%	–
CCOC(=O)[C@]1(c2ccccc2)Oc2ccccc2[C@@H]1N	-1.37%	–
Cc1c(F)c(F)c(COC(=O)C2C(/C=C(\Cl)C(F)(F)F)C2(C)C)c(F)c1F (stereo not given)	0.874%	–
C=CC(=O)OCCCCO	-1.46%	–

SMILES	activity change, negative = cytotoxicity	Potency
CN(N=O)c1ccc([N+](=O)[O-])cc1	-0.669%	–
CCOC(=O)COc1cc(-c2nn(C)c(OC(F)F)c2Cl)c(F)cc1Cl	-5.95%	–
CCCCCCCCOC(=O)c1ccc(C(=O)OCCCCCCCC)c(C(=O)OCCCCCCCC)c1	3.09%	–
S=C=NCc1ccccc1	-3.83%	–
Sc1ccccc1Cl	0.58% [at 35.3 µM]	–
O=S1(=O)OC(c2cc(Br)c(O)c(Br)c2)(c2cc(Br)c(O)c(Br)c2)c2ccccc21	–	6.34 µM (active)
CC1Sc2c(C(=O)O)c(=O)c3cc(F)c(N4CCNCC4)cc3n21 (stereo not given)	10.2% [at 35.3 µM]	–
CO[C@@H]1[C@H](OC(=O)NC(=O)CCl)CC[C@]2(CO2)[C@H]1[C@@]1(C)O[C@@H]1CC=C(C)C	0.756% [at 15.8 µM]	–
C=C(C#N)CCC#N	8.19%	–
O=C(OC1CCCCC1)c1ccccc1C(=O)OC1CCCCC1	4.89%	–
CCCC(=O)Cl	-0.84%	–
O=C(O)COc1ccc(Cl)cc1	7.25%	–
Nc1nc(=S)[nH][nH]1	4.74%	–
C=CC(=O)OCC(C)O (stereo not given)	5.98%	–
Clc1cccc2ccccc12	-2.66%	–
CCC(Br)(CC)C(=O)NC(N)=O	5.18%	–
CCCN(CCC)c1c([N+](=O)[O-])cc(S(C)(=O)=O)cc1[N+](=O)[O-]	0.891%	–
COC(=O)C(Cl)C(=O)OC	7.27% [at 35.3 µM]	–
CN1C(=O)C(O)N=C(c2ccccc2)c2cc(Cl)ccc21 (stereo not given)	-9.09%	–
O=C(Nc1ccccc1)Nc1cnns1	-0.277%	–
